Values joined by “and” are separate entries in the source; they are usually repeats but may differ in a detail not shown here. Identical values can stand only once. Records with an inconclusive call do not appear. A structure can be active in one record and inactive in another. Active and inactive are the calls of the source. How the source made its calls, unless noted: active means hit-call score of the fitted dose curve at least 0.9, where 1 is the maximum; inactive means score below 0.9.
Tests used:
[1] = read-out: Monocyte Chemoattractant Protein-1 (MCP1), CCL2 (gene 6347); test: BSK_LPS_MCP1: BioMAP Diversity Plus: LPS Assay for Monocyte Chemoattractant Protein-1 (MCP1) Biomarker Activity (AID 2283081); settings: primary human HUVEC with PBMC; actives raise or lower the signal;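 on AC50: secreted MCP-1 protein quantified by ELISA in culture supernatant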
In short: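 ELISA read-out of MCP-1 after 24 h chemical dosing of a human umbilical vein endothelial cell/peripheral blood mononuclear cell co-culture stimulated with LPS. Gain or loss of signal fitted relative to DMSO controls.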

[2] = BSK_LPS_PGE2: BioMAP Diversity Plus: LPS Assay for Prostaglandin E2 (PGE2) Biomarker Activity (AID 2283082); settings: primary human HUVEC with PBMC; actives raise or lower the signal
In short: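 LPS-activated HUVEC/PBMC co-culture; cmpd dosed, 24 h; PGE2 by ELISA; bidirectional fit vs DMSO; SRB (0.1%, TCA-fixed, 560 nm) in parallel plates for overt cytotox.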

[3] = read-out: Macrophage colony-stimulating factor (MCSF), CSF1 (gene 1435); test: BSK_LPS_MCSF: BioMAP Diversity Plus: LPS Assay for Macrophage colony-stimulating factor (MCSF) Biomarker Activity (AID 2283083); settings: primary human HUVEC with PBMC; actives raise or lower the signal
In short: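 HUVEC + PBMC co-culture (human primary), 24 h post-dose; M-CSF by ELISA; gain/loss of signal fitted bidirectionally vs DMSO baseline.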

[4] = read-out: Tissue Factor, F3 (gene 2152); test: BSK_LPS_TissueFactor: BioMAP Diversity Plus: LPS Assay for Tissue Factor Biomarker Activity (AID 2283084); settings: primary human HUVEC with PBMC; actives raise or lower the signal
In short: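 HUVEC/PBMC co-culture, LPS-activated; CD142 ELISA read 24 h post-dose; bidirectional curve fit vs DMSO negative control.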

[5] = read-out: Tumor necrosis factor (Homo sapiens) (UniProt P01375); test: BSK_LPS_TNFa: BioMAP Diversity Plus: LPS Assay for Tumour Necrosis Factor alpha (TNFa) Biomarker Activity (AID 2283085); settings: primary human HUVEC with PBMC; actives raise or lower the signal
In short: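 Read-out is ELISA of TNFa in primary human endothelial cell–PBMC co-cultures at 24 h after compound. Activity in either direction was fitted against DMSO.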

CD38, CD38 (gene 952) = test: BSK_SAg_CD38: BioMAP Diversity Plus: SAg Assay for CD38 Biomarker Activity (AID 2283087); settings: primary human HUVEC with PBMC; actives raise or lower the signal
In short: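 Human HUVEC plus PBMC co-culture stimulated with superantigen; CD38 measured by ELISA 24 h after chemical dosing. Fluorescence read-out, bidirectional fit against DMSO; cytotoxicity tracked in parallel by SRB and Alamar Blue.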

CD40, CD40 (gene 958) = test: BSK_SAg_CD40: BioMAP Diversity Plus: SAg Assay for CD40 Biomarker Activity (AID 2283088); settings: primary human HUVEC with PBMC; actives raise or lower the signal
In short: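 HUVEC/PBMC co-culture, 24 h post-dose; CD40 by ELISA, fluorescence intensity; bidirectional fit vs DMSO negative control.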

CD69, CD69 (gene 969) = test: BSK_SAg_CD69: BioMAP Diversity Plus: SAg Assay for CD69 Biomarker Activity (AID 2283089); settings: primary human HUVEC with PBMC; actives raise or lower the signal;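 on AC50: cell surface CD69 protein quantified by ELISA with fluorescence detection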
In short: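 Values derive from bidirectional fitting relative to DMSO vehicle. Cells: umbilical vein endothelium plus peripheral blood mononuclear cells, treated 24 h before fluorescent ELISA for CD69.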

[6] = read-out: Monocyte Chemoattractant Protein-1 (MCP1), CCL2 (gene 6347); test: BSK_SAg_MCP1: BioMAP Diversity Plus: SAg Assay for Monocyte Chemoattractant Protein-1 (MCP1) Biomarker Activity (AID 2283090); settings: primary human HUVEC with PBMC; actives raise or lower the signal
In short: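 MCP-1 levels in the endothelial–PBMC SAg co-culture were quantified by ELISA at 24 h post-dosing; both increases and decreases versus DMSO scored. Cytotoxicity monitored by SRB total protein in parallel cultures.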

[7] = read-out: E-selectin (Homo sapiens) (UniProt P16581); test: BSK_SAg_Eselectin: BioMAP Diversity Plus: SAg Assay for Eselectin Biomarker Activity (AID 2283091); settings: primary human HUVEC with PBMC; actives raise or lower the signal
In short: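 E-selectin ELISA readout at 24 h post-dosing in human umbilical vein endothelial cell/PBMC co-culture; gain or loss of signal fitted relative to DMSO baseline.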

[8] = read-out: Monokine induced gamma interferon (MIG), CXCL9 (gene 4283); test: BSK_SAg_MIG: BioMAP Diversity Plus: SAg Assay for Monokine induced gamma interferon (MIG) Biomarker Activity (AID 2283092); settings: primary human HUVEC with PBMC; actives raise or lower the signal
In short: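 Values reflect bidirectional fitting of ELISA-measured MIG against DMSO vehicle, taken 24 h after dosing of a co-culture of human umbilical vein endothelial cells and peripheral blood mononuclear cells.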

[9] = read-out: Interleukin-8 (IL8), CXCL8 (gene 3576); test: BSK_SAg_IL8: BioMAP Diversity Plus: SAg Assay for Interleukin-8 (IL8) Biomarker Activity (AID 2283094); settings: primary human HUVEC with PBMC; actives raise or lower the signal
In short: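 ELISA read-out of IL-8 in a primary human vascular co-culture (umbilical vein endothelium plus PBMC), taken 24 h after compound addition. Values derive from bidirectional fits against DMSO negative controls.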

[10] = BSK_SAg_Proliferation: Cell Proliferation Assessment in the BioMAP Diversity Plus: SAg Assay (AID 2283095); settings: primary human HUVEC with PBMC;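 further: relative cell number as total protein by SRB absorbance in sub-confluent culture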
In short: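 Cells (endothelium plus PBMC, human primary) were dosed with chemical, cultured 96 h, fixed in 10% TCA and stained with 0.1% SRB. Absorbance at 560 nm gave relative protein, fitted bidirectionally relative to DMSO.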

[11] = BSK_SAg_SRB: Viability Assessment in the BioMAP Diversity Plus: SAg Assay (AID 2283096); settings: primary human HUVEC with PBMC;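 further: cells read one day after compound addition; hits may be either gain or loss of signal compared with DMSO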
In short: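 Total protein by sulforhodamine B staining, 24 h after dosing, in HUVEC–PBMC co-culture; DMSO-referenced bidirectional fitting.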

[12] = read-out: Vascular cell adhesion molecule 1 (VCAM1), VCAM1 (gene 7412); test: BSK_LPS_VCAM1: BioMAP Diversity Plus: LPS Assay for Vascular cell adhesion molecule 1 (VCAM1) Biomarker Activity (AID 2283086); settings: primary human HUVEC with PBMC; actives raise or lower the signal
In short: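 HUVEC + PBMC co-culture, LPS system; compound 24 h; VCAM-1 by ELISA; bidirectional fit vs DMSO control; parallel SRB (0.1%, TCA-fixed, 560 nm) for cytotoxicity.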

[13] = BSK_SAg_PBMCCytotoxicity: PBMC Cytotoxicity Assessment in the BioMAP Diversity Plus: SAg Assay (AID 2283093); settings: primary human HUVEC with PBMC;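 further: PBMC viability measured as Alamar Blue reduction fluorescence at 546/580 nm; fitted both ways against DMSO so a hit may be loss or gain of signal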
In short: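 Compound added to 75,000 PBMC/well for 1 h; SEB and TSST-1 then added at 20 ng/mL final each; 90 h incubation; Alamar Blue 6 h; read 546/580 nm ex/em. Activity fitted bidirectionally relative to DMSO baseline.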

[14] = target: human CYP2C9, CYP2C9 (gene 1559) (UniProt P11712); test: NVS_ADME_hCYP2C9: NovaScreen (NVS) CYP450-related Enzyme Activity (ADME) Assay for human CYP2C9 (AID 2283108; active means hit-call score of the fitted dose curve at least 0.9, where 1 is the maximum)
Chain of human CYP2C9, CYP2C9 (gene 1559) (P11712 whole entry, looked up): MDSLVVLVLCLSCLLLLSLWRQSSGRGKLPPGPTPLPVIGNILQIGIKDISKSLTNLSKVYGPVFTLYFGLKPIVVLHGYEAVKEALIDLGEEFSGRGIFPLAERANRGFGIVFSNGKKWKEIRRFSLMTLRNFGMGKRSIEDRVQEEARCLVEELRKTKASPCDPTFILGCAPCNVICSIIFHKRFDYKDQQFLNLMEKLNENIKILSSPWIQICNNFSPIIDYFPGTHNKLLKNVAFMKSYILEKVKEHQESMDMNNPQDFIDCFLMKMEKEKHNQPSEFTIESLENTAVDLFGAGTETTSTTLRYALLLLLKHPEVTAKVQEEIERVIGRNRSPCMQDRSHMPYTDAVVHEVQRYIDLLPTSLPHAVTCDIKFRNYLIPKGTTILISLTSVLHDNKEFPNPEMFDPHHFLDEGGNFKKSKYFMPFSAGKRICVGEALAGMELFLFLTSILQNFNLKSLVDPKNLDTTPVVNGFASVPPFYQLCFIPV
In short: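 Fluorescence readout of CYP2C9 activity (SF9-expressed human enzyme) at 0.75 h. The primary screen used 10 uM in duplicate, with concentration-response follow-up for actives; acetonitrile was the negative control.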

Measured: AC50

Chain of E-selectin (Homo sapiens) (P16581 whole entry, looked up): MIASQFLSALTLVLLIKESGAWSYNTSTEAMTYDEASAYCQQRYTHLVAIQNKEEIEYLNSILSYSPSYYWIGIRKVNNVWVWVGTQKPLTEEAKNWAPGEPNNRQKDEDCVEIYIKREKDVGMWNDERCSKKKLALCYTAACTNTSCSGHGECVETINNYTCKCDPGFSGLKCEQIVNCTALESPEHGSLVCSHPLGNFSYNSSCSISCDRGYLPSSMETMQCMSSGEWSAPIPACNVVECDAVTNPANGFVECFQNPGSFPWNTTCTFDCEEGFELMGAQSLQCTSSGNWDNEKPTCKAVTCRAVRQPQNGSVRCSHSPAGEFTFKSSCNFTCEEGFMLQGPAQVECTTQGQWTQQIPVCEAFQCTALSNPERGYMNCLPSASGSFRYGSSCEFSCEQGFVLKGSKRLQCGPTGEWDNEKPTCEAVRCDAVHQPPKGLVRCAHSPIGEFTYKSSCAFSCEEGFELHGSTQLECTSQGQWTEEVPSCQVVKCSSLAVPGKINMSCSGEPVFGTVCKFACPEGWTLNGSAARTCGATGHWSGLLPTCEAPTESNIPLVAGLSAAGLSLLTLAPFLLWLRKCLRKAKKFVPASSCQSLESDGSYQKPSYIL
Chain of Tumor necrosis factor (Homo sapiens) (P01375 whole entry, looked up): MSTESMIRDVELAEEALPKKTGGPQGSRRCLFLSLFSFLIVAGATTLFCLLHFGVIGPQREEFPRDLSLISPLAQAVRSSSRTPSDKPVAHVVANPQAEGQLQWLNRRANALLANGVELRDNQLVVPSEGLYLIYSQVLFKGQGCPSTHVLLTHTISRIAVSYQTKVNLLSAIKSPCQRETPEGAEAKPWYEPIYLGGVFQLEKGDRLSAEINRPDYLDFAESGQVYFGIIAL

OCC(F)(F)C(F)(F)C(F)(F)C(F)(F)C(F)(F)C(F)F
not listed: [12] | [13] | [14]
inactive: all other assays above

FC(F)(F)C(F)(F)C(F)(F)C(F)(F)C(F)(F)C(F)(F)C(F)(F)I
not listed: CD38, CD38 (gene 952) | [14]
inactive: all other assays above

O=C(O)C(F)(OC(F)(F)C(F)(OC(F)(F)C(F)(OC(F)(F)C(F)(F)C(F)(F)F)C(F)(F)F)C(F)(F)F)C(F)(F)F (stereo unspecified)
not listed: [12] | [14]
inactive: all other assays above

O=C(O)C(F)(F)C(F)(F)C(F)(F)C(F)(F)F
inactive: [1] | [2] | [3] | [4] | [5] | [12] | CD38, CD38 (gene 952) | CD40, CD40 (gene 958) | CD69, CD69 (gene 969) | [6] | [7] | [8] | [9] | [10] | [11]
active: [3] 8.3 µM

O=C(Cl)C(F)(F)C(F)(F)C(F)(F)C(F)(F)C(F)(F)C(F)(F)C(F)(F)C(F)(F)F
active: [1] 45.7 µM and 47.4 µM and 54.8 µM | [4] 39.5 µM and 30 µM | [5] 54.8 µM and 48.8 µM and 47.2 µM | CD40, CD40 (gene 958) 30 µM and 48.9 µM | CD69, CD69 (gene 969) 24.5 µM and 30 µM and 43.1 µM | [6] 44.8 µM and 43.8 µM | [9] 42.7 µM | [11] 42.7 µM and 42.8 µM and 30 µM
inactive: [2] | [3] | [4] | CD40, CD40 (gene 958) | [6] | [7] | [8] | [13] | [9] | [10]

FC(F)(F)C(F)(F)C(F)(F)N(C(F)(F)C(F)(F)C(F)(F)F)C(F)(F)C(F)(F)C(F)(F)F
not listed: [12] | [13] | [14]
inactive: all other assays above

N=C(N)C(F)(F)C(F)(F)C(F)(F)C(F)(F)C(F)(F)C(F)(F)C(F)(F)F
active: [1] 45.8 µM | [3] 47 µM | [5] 33.1 µM | [12] 40.3 µM | CD40, CD40 (gene 958) 54.7 µM | CD69, CD69 (gene 969) 51 µM | [6] 55 µM | [7] 48.3 µM | [8] 55.4 µM | [9] 55.1 µM | [10] 45 µM and 47.4 µM | [11] 53 µM
inactive: [1] | [2] | [3] | [4] | [5] | [12] | CD40, CD40 (gene 958) | CD69, CD69 (gene 969) | [6] | [7] | [8] | [9] | [11]

O=C(O)C(F)(F)C(F)(F)OC(F)(F)F
not listed: [13] | [14]
inactive: all other assays above

CCCCOCCOCCOC(=O)CCCCC(=O)OCCOCCOCCCC
active: [5] 5.67 µM | [14] 3.07 µM
not listed: CD38, CD38 (gene 952) | [12] | [13]
inactive: all other assays above

OCC(F)(F)C(F)(F)C(F)(F)C(F)(F)C(F)(F)C(F)(F)F
not listed: CD38, CD38 (gene 952) | [13] | [14]
inactive: all other assays above

FC(F)(F)C(F)(F)CNCC(F)(F)C(F)(F)F
active: [3] 6.78 µM
inactive: [1] | [2] | [3] | [4] | [5] | CD38, CD38 (gene 952) | CD40, CD40 (gene 958) | CD69, CD69 (gene 969) | [6] | [7] | [8] | [13] | [9] | [10] | [11]
